Screening data deposited in PubChem by National Center for Advancing Translational Sciences (NCATS).
Hits are enriched below; roughly 5.4% of the tested compounds scored in any of these assays.
IMPase Li inh: membrane-permeable IMPase blocker, potentiated with lithium. CHO-M1 cells, IP1 TR-FRET (IP-One), carbachol + lithium. Potency, µM (titrated, usually from 59.4 µM), for inactives: at the highest dose activity, negative = IMPase inhibition, actives largely listed as inhibitors. hit rate 0.35% among 210,000;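 also: IP1 builds up when IMPase is blocked and the TR-FRET signal falls; potency is read from the fitted curve at half-maximal effect; plate controls were basal vehicle for no effect and high inhibitor control for full effect; nearly all actives have a fitted effect of over 50% in size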
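IP1 accumulation measured by competitive TR-FRET in lysed CHO-M1 cells after 30 min compound exposure at 37C, with a small lithium addition to potentiate weak responses. Hill-equation AC50 from ratio and donor-channel data.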
PNC assembly inh: blocks assembly of the perinucleolar compartment; hit rate 3.1% among 140,000; PC3M PTB-GFP, PNC prevalence imaging, 16 h; active compounds read low; activity change (PNC), negative = inhibition, % at 10 µM;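 active = readout at or below -70, meaning at least 70% loss of cells showing the perinucleolar compartment, a nuclear body marking cancer cells; inconclusive = readout between -30 and a set limit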;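 also: plate controls were DMSO wells for no effect and camptothecin positive control wells for full effect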
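Read-out is percentage of cells bearing a perinucleolar compartment, from automated 20x imaging of fixed, Hoechst-stained PC3M PTB-GFP cells. Cells were seeded 4 h, then exposed 16 h to compound (23 nl of library stock) in duplicate plates.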
12-hLO inh: 12-hLO (ALOX12) enzyme inhibition; hit rate 0.12% among 150,000; P18054; AID 1452; Potency, µM (series often up to 57.1 µM), without a hit: at the highest dose activity change, negative = inhibition, actives largely listed as inhibitors; purified 12-hLO, xylenol orange hydroperoxide absorbance; also: potency is read from the fitted curve at half-maximal effect; nearly all actives have a fitted effect of over 55% in size
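150 nM 12hLO, 25 mM Hepes pH 7.0 + 0.01% Triton X-100; cpd preinc 15 min RT; 40 uM arachidonic acid, 30 min RT; Fe-XO 30 min; A573/A405 ratio as read-out.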
IMPase inh: cell-permeable inhibitors of inositol monophosphatase (IMPase) | P97697 | 120,000 tested, under 10 active | CHO-M1 cells, IP1 accumulation, HTRF TR-FRET ratio | inhibition (IP1 accumulation), % at 46.1 µM; active = well fitted curve in the direction sought with a large enough effect in the signal ratio, not every such curve was filed as active; inconclusive = small, poorly fitted or top-dose-only effect, or a change in a side signal; inactive = no such curve, though single readings can be large or run the other way; the % refers to the signal ratio;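 also: cells stimulated with carbachol in lithium chloride buffer; plate controls were DMSO basal wells for no effect and reference inhibitor wells for full effect; higher means more IMPase inhibition seen as more IP1 and lower FRET ratio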
Target sequence (P97697 whole entry, looked up): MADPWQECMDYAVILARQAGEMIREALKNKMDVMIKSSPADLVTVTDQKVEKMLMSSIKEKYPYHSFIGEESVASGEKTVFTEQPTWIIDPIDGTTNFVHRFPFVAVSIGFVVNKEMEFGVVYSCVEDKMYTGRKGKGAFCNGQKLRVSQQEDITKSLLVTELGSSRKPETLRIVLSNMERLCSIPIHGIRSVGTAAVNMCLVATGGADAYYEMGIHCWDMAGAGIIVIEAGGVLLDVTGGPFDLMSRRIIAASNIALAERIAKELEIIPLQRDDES
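Seeded CHO-M1 cells were dosed with compound at up to 46 uM, stimulated with carbachol for 30 min, then lysed in IP-One detection reagents. Higher IP1 lowers the TR-FRET signal.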
HPGD inh: inhibitors of human 15-hydroxyprostaglandin dehydrogenase (HPGD); hit rate 4.3% among 150,000; purified HPGD, NADH fluorescence kinetic, PGE2 substrate; Potency, µM, without a hit: at the highest dose activity change, negative = inhibition, hits mostly inhibitors; active = well fitted inhibition curve with a large enough effect, not every such curve was filed as active; inconclusive = small, poorly fitted or top-dose-only effect, or another doubt; inactive = no such curve, though single readings can be large or run the other way; also: potency is read from the fitted curve at half-maximal effect
Target sequence (P15428 whole entry, looked up): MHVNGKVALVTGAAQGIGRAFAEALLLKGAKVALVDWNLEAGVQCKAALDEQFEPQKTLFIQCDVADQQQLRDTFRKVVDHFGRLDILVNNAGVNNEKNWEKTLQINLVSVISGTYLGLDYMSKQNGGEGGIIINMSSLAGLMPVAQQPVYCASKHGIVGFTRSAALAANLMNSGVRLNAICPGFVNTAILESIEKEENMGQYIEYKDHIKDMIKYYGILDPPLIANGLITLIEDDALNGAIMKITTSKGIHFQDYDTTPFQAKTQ
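20 nM HPGD preincubated 15 min at room temperature with compound in 50 mM Tris-HCl pH 8, 0.01% Tween 20. Started with 1 mM NAD+ and 30 uM prostaglandin E2; NADH fluorescence (360/450 nm) read 5 times over 30-s intervals, last minus first.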
15-hLO-2 inh: inhibitors of human 15-lipoxygenase 2 (ALOX15B). O15296. purified 15hLO-2, xylenol orange hydroperoxide absorbance. Potency, µM (highest dose often 57.1 µM), for inactives: at the highest dose activity change, negative = inhibition, usual class: inhibitors. hit rate 0.56% among 110,000; also: potency is read from the fitted curve at half-maximal effect; nearly all actives have a fitted effect of over 60% in size
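Enzyme 50 nM, AA 45 uM, 25 mM Hepes pH 7.5 + 0.01% Triton X-100; cpd preinc 15 min RT, rxn 90 min RT; stop/detect with 200 uM XO + 300 uM Fe(II) in 50 mM H2SO4, 30 min; A573/A405.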
Starred values were filed as active, the others as inactive; ? = inconclusive; · = not tested or not shown; [ ] = another dose, or the depositor's remark. Unless noted, calls follow the shape of the dose curve; as a rule, active = well fitted curve in the direction sought with a large enough effect; inconclusive = small, poorly fitted or top-dose-only effect, or another doubt; inactive = no such curve, though single readings can be large; an effect the other way counts as inactive or inconclusive. Unless noted, % is scaled to controls: 0 for no effect and ±100 for the full control effect.

SMILES	IMPase Li inh	PNC assembly inh	12-hLO inh	IMPase inh	HPGD inh	15-hLO-2 inh
COc1ccc(C2C(C(=O)NCCN(C)C)c3cc(OC)c(OC)cc3C(=O)N2C)cc1OC (stereo not given)	3.0%	-81.2*	3.5%	-2.7	-13.3%	6.9%
CCCCCCc1cc2cc(-c3nnc(-c4cccc(Cl)c4)o3)c(=O)oc2cc1O	·	·	·	5.8	·	·
Cc1cc(C)n(-c2nc3c(c(=O)[nH]c(=O)n3C)n2CC(O)COc2ccc(Cl)cc2Cl)n1 (stereo not given)	5.1%	61.3	6.2%	-5.1	3.55µM*	·
Cc1cc2oc(C(=O)Nc3ccc(S(=O)(=O)N4CCCC(C)C4)cc3)cc(=O)c2cc1Cl (stereo not given)	-0.8%	?	1.3%	·	-10.3%	·
O=C(c1ccc(CN2CCc3ccccc3C2)cc1)N1CCc2ccccc2C1	13.1%[38.3 µM]	16.2	1.6%	-1.9	3.16µM*	2.6%
COc1cccc(Cn2c(=O)c(-c3cccs3)nc3cnc(Nc4ccccc4)nc32)c1	-18.4%	·	-2.4%	·	-5.4%	2.6%
CCN(CC)S(=O)(=O)c1ccc(C)c(NC(=O)CSc2nc3ccccc3[nH]2)c1	9.0%	-92.3*	-2.8%	·	-3.1%	·
COC(=O)c1ccccc1NC(=O)c1ccc(Cn2cc(Cl)cn2)o1	3.2%[38.3 µM]	43.3	0.7%	7.5	-12.0%	3.8%
CC(=O)SC1CC2=CC(=O)CC[C@]2(C)C2CC[C@@]3(C)[C@@H](CC[C@@]34CCC(=O)O4)C12 (stereo not given in full)	-9.3%	·	·	·	-3.1%	·
O=C(C1=C[C@@H]2[C@H]3C(=O)N(c4ccc(Cl)cc4)C(=O)[C@H]3[C@@H](C(=O)c3ccc(Cl)cc3)N2C=C1)c1ccccc1	-15.3%	17.6	-17.3%	·	31.6µM*	·
Cc1cc(NC(=O)CSc2nnc(-c3ccncc3)n2N)ccc1Br	-1.8%[38.3 µM]	-88.9*	-1.0%	-6.7	-12.0%	6.8%
Cc1ccc(S(=O)(=O)Nc2ccc(C(OC(=O)c3ccccc3[N+](=O)[O-])(C(F)(F)F)C(F)(F)F)cc2)cc1	17.1%	-108.4*	-16.0%	·	-25.2%	·
COc1ccccc1CNc1ncnc2ccc(-c3ccccc3OC)cc12	34.7%	·	·	·	·	52.4%
CC(=O)N1CCC2(CCCN(c3ccccn3)C2)CC1	12.2%	·	1.1%	·	?	-2.0%
COC(=O)c1cc(C)sc1NC(=O)C1CC=CCC1C(=O)O (stereo not given)	11.2µM*	50.6	2.4%	?	-16.1%	-1.9%
Clc1ccc(OCCCc2nc(-c3cccnc3)no2)c(Cl)c1	·	8.0	-13.8%	1.2	·	34.3%
Cc1ccsc1C(=O)NC(C)c1ccc2c(c1)OCO2 (stereo not given)	22.7%	-118.9*	-2.8%	-0.2	-7.5%	·
CC1=C(C(=O)Nc2cccc(F)c2)C(c2ccsc2)C2=C(CC(C)(C)CC2=O)N1 (stereo not given)	-4.4%	-81.5*	-1.2%	·	?	·
CCOc1ccc(CCNC(=O)C2CCCN(C(=O)N(C)C)C2)cc1OCC (stereo not given)	5.8%	-100.0*	5.3%	-4.9	-12.1%	·
O=C(O)C=C1C2CC3CC(C2)CC1C3	3.1%[38.3 µM]	-82.0*	-5.1%	1.3	4.6%	1.4%
c1ccc(-c2n[nH]c3ccccc23)cc1	-6.5%[38.3 µM]	17.2	1.6%	-3.3	14.1µM*	7.6%[2.29 µM]
Cc1ccc(C(=O)N2CCCC2)cc1Br	1.4%[38.3 µM]	-4.1	4.1%	1.1	20µM*	1.9%
Cc1c(C(=O)OCC(C)C)[nH]c2c1C(=O)CC(c1ccco1)C2 (stereo not given)	15.1%	-88.2*	-9.1%	6.8	-26.1%	·
COc1ccc(CCN2CC34C=CC(O3)C(C(=O)NCc3ccccc3)C4C2=O)cc1OC (stereo not given)	-5.9%[38.3 µM]	5.1	-1.8%	1.3	10µM*	1.3%
Nc1ncc(Br)cc1S(=O)(=O)NCCC(=O)N1CCN(c2ccccn2)CC1	23.4%	-113.4*	-1.1%	·	-13.0%	·
Cc1cc(C)cc(-n2c(C)cc(C(=S)N3CCOCC3)c2C)c1	-3.2%	15.5	-25.6%	19.5	3.98µM*	·
CCCSc1nnc(CSc2nc3nc(C)cc(C)n3n2)o1	-2.3%[38.3 µM]	-11.2	4.8%	-0.5	-12.1%	-4.4%
CCNC(=O)CCCOc1ccc(Cl)cc1Cl	-17.0%[38.3 µM]	-1.4	0.2%	2.3	14.1µM*	6.5%
O=C(CSc1ccc2nnc(-c3cccnc3)n2n1)N1CCc2ccccc21	-7.0%[38.3 µM]	?	-6.6%	-1.8	-5.8%	0.6%
CCOC(=O)c1c(C)n(-c2ccccc2)c2ccc(OC(=O)c3ccc(OCC)c(OCC)c3)cc12	·	·	·	-5.2	·	·
